Laboratory results as given in PubChem BioAssay (EPA / NIEHS).
“And” between values parts separate entries of the source, which are not always exact repeats. Equal entries are not always repeated. The source made the active and inactive calls. Rule for the calls: active = hit-call score of the fitted dose curve at least 0.9, where 1 is the maximum; inactive = score below 0.9.

Each molecule was assayed on CD90, THY1 (gene 7070) (assay: BSK_BF4T_CD90: BioMAP Diversity Plus: BF4T Assay for CD90 Biomarker Activity (AID 2284262)). Conditions: primary human bronchial epithelial cells with fibroblasts.
In short: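 CD90 levels by ELISA after 24 h treatment of human bronchial epithelial cell/dermal fibroblast cultures, analysed versus DMSO. Overt cytotoxicity checked in parallel cultures by sulforhodamine B staining.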

Row | SMILES | AC50 | outcome
1 | O=C(O)C(F)(F)C(F)(F)C(F)(F)C(F)(F)C(F)(F)C(F)(F)C(F)(F)C(F)(F)C(F)(F)F | 19 µM (active) and 19.4 µM (active) | 
2 | O=S(=O)(O)C(F)(F)C(F)(F)C(F)(F)C(F)(F)C(F)(F)C(F)(F)F |  | inactive
3 | O=S(=O)(O)C(F)(F)C(F)(F)C(F)(F)C(F)(F)F |  | inactive
4 | NS(=O)(=O)C(F)(F)C(F)(F)C(F)(F)C(F)(F)C(F)(F)C(F)(F)C(F)(F)C(F)(F)F | 30 µM (active) and 21.8 µM (active) | 
5 | O=C(O)C(F)(F)C(F)(F)C(F)(F)C(F)(F)C(F)(F)F |  | inactive
6 | O=C(O)C(F)(F)C(F)(F)C(F)(F)C(F)(F)C(F)(F)C(F)(F)C(F)(F)C(F)(F)F |  | inactive

What follows are molecules tested on Interleukin-8 (IL8), CXCL8 (gene 3576) (assay: BSK_BF4T_IL8: BioMAP Diversity Plus: BF4T Assay for Interleukin-8 (IL8) Biomarker Activity (AID 2284263)). Conditions: primary human bronchial epithelial cells with fibroblasts.
In short: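 Human bronchial epithelial cells with dermal fibroblasts co-culture; IL-8 measured by ELISA 24 hours after dosing, fitted vs DMSO. Cytotoxicity tracked in parallel cultures by SRB total-protein staining.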

Row | SMILES | outcome | AC50
7 | O=C(O)C(F)(F)C(F)(F)C(F)(F)C(F)(F)C(F)(F)C(F)(F)C(F)(F)C(F)(F)C(F)(F)F | inactive | 
8 | O=S(=O)(O)C(F)(F)C(F)(F)C(F)(F)C(F)(F)C(F)(F)C(F)(F)F | inactive | 
9 | O=S(=O)(O)C(F)(F)C(F)(F)C(F)(F)C(F)(F)F | inactive | 
10 | NS(=O)(=O)C(F)(F)C(F)(F)C(F)(F)C(F)(F)C(F)(F)C(F)(F)C(F)(F)C(F)(F)F |  | 49.2 µM (active) and 48.2 µM (active)
11 | O=C(O)C(F)(F)C(F)(F)C(F)(F)C(F)(F)C(F)(F)F | inactive | 
12 | O=C(O)C(F)(F)C(F)(F)C(F)(F)C(F)(F)C(F)(F)C(F)(F)C(F)(F)C(F)(F)F |  | 48 µM (active) and 48.7 µM (active)
